Source: the supplement of paper PMC3334620
Whole data set: some 33,000 sequences, median “E-score (-0.5 to 0.5)” near -0.012, cut for the highest 2% near 0.27. Shown is part of a subset that was picked to be rich in the highest values.

Molecular target: T1, Vhr1 (UniProt P40522)
T1 sequence: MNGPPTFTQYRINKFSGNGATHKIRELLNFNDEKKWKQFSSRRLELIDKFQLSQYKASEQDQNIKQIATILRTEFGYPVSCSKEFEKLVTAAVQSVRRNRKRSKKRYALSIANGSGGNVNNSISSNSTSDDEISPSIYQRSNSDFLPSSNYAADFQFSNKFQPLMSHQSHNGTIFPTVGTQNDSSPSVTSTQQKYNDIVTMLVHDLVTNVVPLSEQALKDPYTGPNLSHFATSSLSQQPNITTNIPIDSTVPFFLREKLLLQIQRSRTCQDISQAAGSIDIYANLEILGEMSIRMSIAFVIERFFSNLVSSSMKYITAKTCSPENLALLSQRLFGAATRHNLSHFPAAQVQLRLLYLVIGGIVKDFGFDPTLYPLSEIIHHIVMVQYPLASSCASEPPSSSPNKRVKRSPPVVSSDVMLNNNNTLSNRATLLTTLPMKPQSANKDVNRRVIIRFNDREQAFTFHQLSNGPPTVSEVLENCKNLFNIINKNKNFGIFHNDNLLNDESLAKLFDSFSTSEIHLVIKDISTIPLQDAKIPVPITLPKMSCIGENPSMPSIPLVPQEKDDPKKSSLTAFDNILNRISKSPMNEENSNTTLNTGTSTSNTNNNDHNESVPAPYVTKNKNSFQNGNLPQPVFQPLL
Assay: PBM E-score (8-mer binding enrichment) (E-score (-0.5 to 0.5)); higher = stronger / more preferred TF binding
Details: protein concentration: 200 nM; construct: GST-full length
Procedure: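 Universal 'all 10-mer' protein binding microarrays (Agilent AMADID 015681) probed with GST-tagged S. cerevisiae TFs (full-length or DBD) made by in vitro transcription/translation (PURExpress), about 100-200 nM. Bound TF was detected with fluorescent anti-GST. Each ungapped 8-mer (which stands for itself and its reverse complement) is scored by the PBM enrichment score (E-score), a modified Wilcoxon-Mann-Whitney statistic from -0.5 to +0.5, computed with the Universal PBM Analysis Suite. Scale: above 0.35 generally sequence-specific binding.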

Sequence | PBM E-score
ACCCACTC | 0.282
ATGTATCA | 0.267
CGCGAATC | 0.193
ACCTTACT | -0.129
CCCTAGCC | -0.184
CTGCATCC | -0.157
CCAAATCG | -0.166
CCAGAGCG | -0.145
CGTGACTC | 0.472
AGCTGTAC | 0.016
AGACTCAA | 0.214
CAGGGTGA | 0.114
ATACTCAG | 0.274
CGGGGTGA | 0.275
CTAGTCAA | 0.124
ACCAACAA | 0.359
GATAATGC | 0.114
ACGCACAT | 0.0403
CGACTCAA | 0.386
AGTCACCG | 0.418
ACACATAA | 0.119
AGTATATG | 0.239
AATTCTTC | -0.211
AGACTACA | 0.17
CAGAGTCG | 0.328

Sequence | PBM E-score
ATGGTCCG | 0.175
ATCCAAGC | 0.0358
CCAGGTTA | -0.0596
GCTGGTAA | -0.148
CGGTCACC | 0.0171
CAGTCCGA | 0.126
ATACCCAC | 0.176
CACCCTCC | 0.276
GATCAGGC | -0.00147
GCACTCAC | -0.0104
CGGAACCG | 0.0495
CCGGTAGC | -0.00183
AAGACTAG | -0.209
TACTATGA | 0.317
CCGGAGTA | 0.0674
ACACACAC | 0.316
ATTGACTA | 0.236
CGAAGTCA | 0.203
ATCCACCA | 0.113
TACGAGCA | -0.0868
AACGAGTA | 0.134
GCGGGGGA | -0.0987
CAACATGC | 0.15
CGACTCCG | 0.391
TCCCGCCA | 0.0546

Sequence | PBM E-score
GTGTGAGA | 0.0943
CACATGAG | 0.065
CACGACTA | 0.209
ATAGTTGA | 0.0409
AGTATGAG | 0.0941
AACTCACG | 0.109
GACTCACA | 0.44
TGCAGCAA | 0.114
ACGACTAC | 0.209
CCCGATGA | 0.273
CCGCCAAC | 0.163
ACCTCGCA | -0.0858
CCCTTAAC | -0.168
ACCCGCCC | 0.428
AGAGTCGA | 0.157
ACGGGTGA | 0.117
CCAGTCAC | 0.296
CACGCGTA | -0.0315
AGTCACTG | 0.384
CATTGGCG | 0.00375
ACACATAG | 0.102
GAGAAAGA | -0.167
CCATGAGA | 0.191
TATACCCA | 0.0126
ACCCGCGG | 0.275

Sequence | PBM E-score
AAGTGTGT | 0.0443
AAGATTAC | -0.0671
CACTCGCC | 0.147
ATCCAATA | 0.135
CCGACTGC | 0.126
CCCACCCA | 0.263
CGTTTCAG | -0.0522
AGTGTTGG | 0.107
AAGTCAGA | 0.0614
AACTCCTA | 0.017
AGTTTATG | -0.0791
GTCACACA | 0.303
CCTAGTCA | 0.309
CGCCCGAA | -0.0969
ATGTCAGC | 0.072
TGCACGCA | -0.0577
GCAGTCCC | 0.106
GGTGGGGA | 0.378
TCCGACAA | -0.0624
CGATCCCG | 0.0117
CCCCACCA | 0.0983
GCACTTGA | -0.145
CTGACTGC | 0.298
GCGCGCGC | 0.379
GGCTCAAC | -0.199

Sequence | PBM E-score
CGAATAAG | 0.0236
AGAGTTTG | 0.0245
ACCGCGCC | -0.0598
GTGATTGA | 0.329
AATCACGC | 0.354
AGTTAGTA | 0.137
ACTGGCAC | -0.113
CCTCCCAA | -0.246
CCTCGGAG | 0.00615
GGTAATCA | 0.288
CATAATCA | 0.308
CACTACAC | 0.163
GTTAGTCA | 0.43
GACTCATC | 0.452
AACGAAGG | -0.252
AATTGACT | 0.149
AGAACACT | 0.108
ACTCACCC | 0.391
TAATCATA | 0.314
CAAGCTCG | 0.0842
GTAGTTGA | 0.277
GGTCACAC | 0.0719
ACTCTTTC | -0.172
AAATGAAT | -0.0848
ATCCATCC | 0.156

Sequence | PBM E-score
AATGCTAT | -0.0368
GTCTGTGA | 0.235
ATATACTA | 0.257
CAGTGTGA | 0.285
CCACTCAG | 0.0902
CGCTTGTC | -0.0745
CCTCAGTC | 0.0647
ATGGGTGA | 0.322
CAATGGTC | 0.115
ACTCAGCG | 0.133
CTCTTCAG | -0.0887
CGACTACA | 0.272
ATGTGTCC | 0.157
CAGATCAG | -0.112
GCATAACA | -0.116
CGTCATGA | 0.267
CACTCACA | 0.264
TGGATCCA | -0.0454
ATATTGGG | -0.038
ATCAGTCA | 0.306
ACATGAGT | 0.279
CCGAATGC | -0.0649
GCCCACCA | -0.125
CGAGAGCG | -0.118
CACTCCTC | 0.183

Sequence | PBM E-score
AAATCAGC | 0.121
AGAGTCCT | -0.17
CCTCAGTA | -0.106
GTAGCATA | 0.079
ATAGGCAA | -0.246
AGGAATCC | 0.119
GACGAGAC | -0.0155
CGACTCTA | 0.225
GTGGAGAA | -0.13
ACAGTTGG | -0.02
AATTGTGG | 0.00128
AGAGTACT | 0.0467
ACTCTTAA | -0.233
ATCCATAC | 0.0581
AGACTCCT | 0.186
CAGCAGCG | -0.0154
CGGTCATC | 0.124
ATGACTAG | 0.369
ACCGCGCT | 0.0474
GATAGTAA | 0.0876
AGCCAGTG | 0.00862
ATGGTTCG | 0.224
CACCAAGG | 0.0118
ACTCTCAG | -0.0997
AATCATCA | 0.374

Sequence | PBM E-score
AACGTCAA | -0.269
AAAGATTT | -0.134
CTCACACC | 0.0809
ACCCATGG | 0.211
ACCATAGG | 0.0531
ACTTCTGG | -0.04
CGTAATGA | 0.0462
ACCTCACG | -0.0286
AGGTGACT | 0.425
CATGAGCA | 0.125
AACCAGGA | -0.00068
GGTGCTAA | -0.166
GGTATGAC | 0.231
GTTCATGA | 0.142
GTTTATAA | -0.168
CAGGGGCC | -0.184
GTTGATTA | 0.239
ATGAGTCC | 0.389
CGACTCAG | 0.428
CGCGGGAA | 0.105
CATTAGCA | -0.152
CATCATCG | 0.16
GAGAGTAA | 0.0595
AACAGTCA | 0.192
ACCGTTGC | -0.0641

Sequence | PBM E-score
AGGCTTCC | -0.119
CATATATA | 0.256
ACACAGAC | 0.25
CGATTCCA | 0.0812
ACAGAGTC | 0.296
AACCCGCC | 0.136
GTGGACCA | 0.0132
ACTCACGG | 0.352
GACTGGCA | -0.0149
CGTCGGCC | -0.143
CATACCCA | 0.271
ACAGCTGG | -0.119
CCTGACGC | -0.197
GATTCGCC | 0.105
CGGACTTA | -0.189
ATGCAGTC | 0.184
GAGTCAGA | 0.447
ACATGTGA | 0.0459
AAGCACTA | -0.0763
CAGAGTTC | -0.0458
AGTCAAGC | 0.00212
GTAATCAC | 0.198
AATCATAA | 0.131
